Laboratory results: PubChem BioAssay (Tox21)
Where “and” joins values, the source holds several entries; their conditions need not be identical. Equal values may be shown once. Records with an inconclusive call do not appear. A call without a number means that no potency is given here. More than one record can exist for a structure, and the calls need not agree. Calls of active or inactive are those of the source. Unless noted, the call rests on the fitted dose curve.

Columns and labels:
[1] = Nuclear factor erythroid 2-related factor 2/antioxidant responsive element (Nrf2/ARE) small molecule agonists: qHTS cell viability counter screen in human keratinocytes (AID 1919968; active means well fitted curve in the direction sought with a large enough effect in the repeat runs; an effect the other way counts as inactive or inconclusive; further: nearly all actives have a fitted effect of over 55% in size; further: potency means the concentration at half of the fitted maximal effect)
Procedure, shortened: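 After a 5 h attachment period, ARE-reporter keratinocytes were dosed with compounds in DMSO and then cultured 23 h at 37 C. Cell viability came from CellTiter-Fluor signal read after a further 1 h.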

[2] = Nuclear factor erythroid 2-related factor 2/antioxidant responsive element (Nrf2/ARE) small molecule agonists: luciferase reporter gene qHTS assay in human keratinocytes (AID 1919969); further: nearly all actives have a fitted effect of over 35% in size; further: potency means the concentration at half of the fitted maximal effect
[3] = target: Gonadotropin-releasing hormone receptor (Homo sapiens) (UniProt P30968); assay: Human gonadotropin-releasing hormone receptor (GnRHR) small molecule agonists, calcium flux assay in GnRHR-HEK293 cells (AID 1920063); further: nearly all actives have a fitted effect of over 35% in size
Chain of Gonadotropin-releasing hormone receptor (Homo sapiens) (P30968 whole entry, looked up): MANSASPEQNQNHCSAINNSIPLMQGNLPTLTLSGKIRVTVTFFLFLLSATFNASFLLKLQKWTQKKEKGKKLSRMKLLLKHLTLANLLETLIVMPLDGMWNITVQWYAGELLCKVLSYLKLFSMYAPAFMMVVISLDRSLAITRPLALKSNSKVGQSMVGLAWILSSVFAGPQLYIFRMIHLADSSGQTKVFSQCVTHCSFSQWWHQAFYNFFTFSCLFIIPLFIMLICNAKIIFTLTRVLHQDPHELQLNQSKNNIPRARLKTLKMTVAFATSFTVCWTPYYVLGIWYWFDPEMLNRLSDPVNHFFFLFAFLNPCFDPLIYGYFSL
Procedure, shortened: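 We seeded human GnRHR-expressing HEK293 cells for 18 hours, loaded them with calcium dye for an hour at 37 C, added test compounds, and recorded fluorescence intensity kinetically for three minutes.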

[4] = target: KiSS-1 receptor (Homo sapiens) (UniProt Q969F8); assay: Human kisspeptin (KISS1R) small molecule agonists, calcium flux assay in KISS1R-HEK293 cells (AID 1920064; active means well fitted curve in the direction sought with a large enough effect in the repeat runs; an effect the other way counts as inactive or inconclusive)
Chain of KiSS-1 receptor (Homo sapiens) (Q969F8 whole entry, looked up): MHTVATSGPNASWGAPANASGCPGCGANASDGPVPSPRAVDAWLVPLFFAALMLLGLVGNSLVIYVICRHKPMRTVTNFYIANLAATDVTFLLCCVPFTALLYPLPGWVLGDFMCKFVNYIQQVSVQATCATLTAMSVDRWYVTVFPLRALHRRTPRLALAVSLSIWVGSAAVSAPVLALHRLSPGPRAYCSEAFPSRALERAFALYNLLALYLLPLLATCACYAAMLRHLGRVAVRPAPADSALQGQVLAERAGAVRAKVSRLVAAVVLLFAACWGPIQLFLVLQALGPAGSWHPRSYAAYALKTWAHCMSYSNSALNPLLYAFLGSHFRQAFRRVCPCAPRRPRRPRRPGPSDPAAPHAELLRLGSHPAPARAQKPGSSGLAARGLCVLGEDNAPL
Procedure, shortened: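 Kinetic calcium assay, 1 s sampling over 3 min at Ex/Em 480/540, in HEK293 cells engineered with human KISS1R; compounds delivered in DMSO after 1 h dye loading.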

[5] = G protein-coupled receptor (GPCR) small molecule agonists, calcium flux assay: HEK293 wild type cell line counter screen (AID 1920065)
Procedure, shortened: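 Calcium-sensitive dye, loaded 1 h at 37 C into cells cultured 18 h, reports compound-evoked calcium release as fluorescence (Ex/Em 480/540), measured over 3 min. Agonist mode; 15-point titrations, triplicate.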

[6] = p53 small molecule agonists, cell-based qHTS assay with human liver microsomes (AID 1963577);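 further: p53 response element beta-lactamase reporter cells with liver microsomes plus NADPH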
Procedure, shortened: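 Reporter activation was measured by LiveBLAzer fluorescence intensity in p53RE-bla cells, which had been exposed to compounds for 16 h at 37 C alongside 0.5 mg/mL human liver microsomes and 0.5 mg/mL NADPH (final concentrations).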

[7] = p53 small molecule agonists, cell-based qHTS assay with rat liver microsomes (AID 1963578)
Procedure, shortened: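 Compound in DMSO added to p53RE-bla cells 5 h post-plating; rat microsomes/NADPH 0.5 mg/mL final; 16 h, 37 C; LiveBLAzer 2 h RT.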

[8] = p53 small molecule agonists, cell-based qHTS assay with human liver microsomes: qHTS cell viability counter screen (AID 1963579); further: nearly all actives have a fitted effect of over 45% in size; further: potency means the concentration at half of the fitted maximal effect
Procedure, shortened: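 HLM-supplemented (0.5 mg/mL final) and NADPH-supplemented (0.5 mg/mL final) p53RE-bla cultures, 4,000 cells per well, were dosed with compounds in DMSO for 16 h at 37 C; luminescent ATP detection (CellTiter-Glo, 30 min, room temperature) quantified surviving cells.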

[9] = p53 small molecule agonists, cell-based qHTS assay with rat liver microsomes: qHTS cell viability counter screen (AID 1963580); further: nearly all actives have a fitted effect of over 45% in size; further: potency means the concentration at half of the fitted maximal effect
Procedure, shortened: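 Viability is assessed in parallel with the p53 reporter read: HCT-116 p53RE-bla cells receive compounds plus rat microsomes and NADPH (0.5 mg/mL final apiece), incubate 16 h at 37 C, and then CellTiter-Glo luminescence is recorded.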

[10] = p53 small molecule agonists, cell-based qHTS assay: qHTS cell viability counter screen (AID 1963581); further: nearly all actives have a fitted effect of over 45% in size
Procedure, shortened: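 Following 5 h attachment, HCT-116 p53RE-bla cells took up compound for 16 h at 37 C; the reporter was read with B/G FRET substrate (2 h RT), and viability then via CellTiter-Glo ATP luminescence.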

[11] = p53 small molecule agonists, cell-based qHTS assay (AID 1963582; active means well fitted activation curve with a large enough effect in the signal ratio in the repeat runs, not every such curve was filed as active; the % refers to the signal ratio)
Procedure, shortened: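 In this cell-based concentration-response screen, a p53 response element drives beta-lactamase; cells received DMSO-borne compounds after 5 h culture and were incubated a further 16 h before FRET substrate development.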

[12] = target: 5-hydroxytryptamine receptor 2A (Homo sapiens) (UniProt P28223); assay: 5-hydroxytryptamine receptor 2A (HTR2A) small molecule antagonists, cell-based qHTS assay (AID 1963586); further: nearly all actives have a fitted effect of over 45% in size; further: potency means the concentration at half of the fitted maximal effect
Chain of 5-hydroxytryptamine receptor 2A (Homo sapiens) (P28223 whole entry, looked up): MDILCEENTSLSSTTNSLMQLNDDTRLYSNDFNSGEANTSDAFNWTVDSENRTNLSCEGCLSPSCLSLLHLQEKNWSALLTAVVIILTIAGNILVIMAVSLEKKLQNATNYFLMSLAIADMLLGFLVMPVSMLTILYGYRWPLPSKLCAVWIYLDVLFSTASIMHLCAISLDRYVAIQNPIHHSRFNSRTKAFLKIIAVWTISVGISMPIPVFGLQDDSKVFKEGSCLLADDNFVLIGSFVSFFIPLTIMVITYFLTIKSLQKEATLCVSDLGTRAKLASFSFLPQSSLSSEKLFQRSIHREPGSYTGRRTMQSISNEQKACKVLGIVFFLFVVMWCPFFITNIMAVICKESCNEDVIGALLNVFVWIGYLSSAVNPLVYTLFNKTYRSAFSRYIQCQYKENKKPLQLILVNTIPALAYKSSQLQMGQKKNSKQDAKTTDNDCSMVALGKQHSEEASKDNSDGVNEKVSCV
Procedure, shortened: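 Antagonist-mode intracellular calcium assay: DOI (4 nM) added after 5 min compound pre-incubation at room temperature to dye-loaded HTR2A-CHO cells. Fluorescence followed for 3 min, sampled every second.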

[13] = target: 5-hydroxytryptamine receptor 2A (Homo sapiens) (UniProt P28223); assay: 5-hydroxytryptamine receptor 2A (HTR2A) small molecule agonists, cell-based qHTS assay (AID 1963587); further: nearly all actives have a fitted effect of over 30% in size; further: potency means the concentration at half of the fitted maximal effect
Procedure, shortened: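 CHO cells stably expressing human HTR2A, plated 18 h, loaded with calcium dye 1 h at 37 C. Agonist mode: compounds added and intracellular calcium fluorescence recorded kinetically for 2 min at 1 sec intervals.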

[14] = target: Muscarinic acetylcholine receptor M1 (Homo sapiens) (UniProt P11229); assay: Cholinergic receptor muscarinic 1 (CHRM1) small molecule antagonists, cell-based qHTS assay (AID 1963588); further: nearly all actives have a fitted effect of over 40% in size; further: potency means the concentration at half of the fitted maximal effect
Chain of Muscarinic acetylcholine receptor M1 (Homo sapiens) (P11229 whole entry, looked up): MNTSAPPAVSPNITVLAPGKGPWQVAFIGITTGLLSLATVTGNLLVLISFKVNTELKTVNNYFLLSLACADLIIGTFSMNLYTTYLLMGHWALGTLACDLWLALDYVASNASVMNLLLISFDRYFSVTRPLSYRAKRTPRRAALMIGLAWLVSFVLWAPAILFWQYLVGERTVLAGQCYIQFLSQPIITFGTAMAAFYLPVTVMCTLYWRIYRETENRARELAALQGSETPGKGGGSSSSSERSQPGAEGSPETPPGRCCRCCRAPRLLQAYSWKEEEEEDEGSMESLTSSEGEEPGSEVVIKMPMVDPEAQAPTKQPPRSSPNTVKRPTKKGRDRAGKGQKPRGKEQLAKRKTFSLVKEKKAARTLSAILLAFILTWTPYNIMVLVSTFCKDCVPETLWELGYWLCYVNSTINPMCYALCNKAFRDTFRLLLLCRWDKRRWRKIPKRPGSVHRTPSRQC
Procedure, shortened: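 CHRM1-CHO calcium-flux assay, antagonist mode. Cells were seeded 18 h, dye-loaded 1 h at 37 C and given compound for 5 min at RT, then acetylcholine was added at 50nM. FDSS fluorescence was read 3 min; 15 concentrations, three runs.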

[15] = target: Muscarinic acetylcholine receptor M1 (Homo sapiens) (UniProt P11229); assay: Cholinergic receptor muscarinic 1 (CHRM1) small molecule agonists, cell-based qHTS assay (AID 1963589); further: nearly all actives have a fitted effect of over 35% in size
Procedure, shortened: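 Measures agonist-induced intracellular calcium rise. Stable human CHRM1 CHO line, 1 h dye load at 37 C, compounds from DMSO, kinetic fluorescence read.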

[16] = cAMP Responsive Elements (CRE) small molecule antagonists, cell-based qHTS assay (AID 1963591; active means well fitted inhibition curve with a large enough effect in the signal ratio in the repeat runs, not every such curve was filed as active; the % refers to the signal ratio)
Procedure, shortened: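 HEK293T cells carrying a CRE-driven beta-lactamase reporter receive compound and NKH477 (0.25 uM final) for 3 h. Fluorescence from LiveBLAzer B/G FRET substrate is read after 2 h at room temperature.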

[17] = target: Beta-2 adrenergic receptor (Homo sapiens) (UniProt P07550); assay: Adrenergic beta2 receptor (ADRB2) small molecule antagonists, cell-based qHTS assay (AID 1963592); further: series mostly up to about 92 µM; nearly all actives have a fitted effect of over 50% in size
Chain of Beta-2 adrenergic receptor (Homo sapiens) (P07550 whole entry, looked up): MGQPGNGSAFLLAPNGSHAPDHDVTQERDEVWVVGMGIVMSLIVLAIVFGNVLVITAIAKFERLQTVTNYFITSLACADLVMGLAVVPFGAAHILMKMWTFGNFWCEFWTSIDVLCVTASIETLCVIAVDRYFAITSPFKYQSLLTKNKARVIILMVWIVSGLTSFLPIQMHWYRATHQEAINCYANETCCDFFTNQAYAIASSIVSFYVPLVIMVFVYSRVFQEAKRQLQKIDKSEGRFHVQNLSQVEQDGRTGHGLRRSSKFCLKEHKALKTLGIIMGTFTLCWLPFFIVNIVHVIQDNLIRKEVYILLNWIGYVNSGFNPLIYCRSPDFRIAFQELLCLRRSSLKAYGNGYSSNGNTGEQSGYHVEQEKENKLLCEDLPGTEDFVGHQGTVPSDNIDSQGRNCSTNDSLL
Procedure, shortened: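 Cells (CHO, stable ADRB2 overexpression) incubated 18-20hr at 37C; compounds added from DMSO; agonist mix (1nM isoproterenol, 100uM IBMX, 25uM Ro-20-1724) added; 0.5hr RT; d2-cAMP and anti-cAMP-cryptate added; 1hr RT; 665/615 nm read.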

[18] = target: D(2) dopamine receptor (Homo sapiens) (UniProt P14416); assay: Dopamine D2 receptor (DRD2) small molecule agonists, cell-based qHTS assay (AID 1963594); further: nearly all actives have a fitted effect of over 35% in size
Chain of D(2) dopamine receptor (Homo sapiens) (P14416 whole entry, looked up): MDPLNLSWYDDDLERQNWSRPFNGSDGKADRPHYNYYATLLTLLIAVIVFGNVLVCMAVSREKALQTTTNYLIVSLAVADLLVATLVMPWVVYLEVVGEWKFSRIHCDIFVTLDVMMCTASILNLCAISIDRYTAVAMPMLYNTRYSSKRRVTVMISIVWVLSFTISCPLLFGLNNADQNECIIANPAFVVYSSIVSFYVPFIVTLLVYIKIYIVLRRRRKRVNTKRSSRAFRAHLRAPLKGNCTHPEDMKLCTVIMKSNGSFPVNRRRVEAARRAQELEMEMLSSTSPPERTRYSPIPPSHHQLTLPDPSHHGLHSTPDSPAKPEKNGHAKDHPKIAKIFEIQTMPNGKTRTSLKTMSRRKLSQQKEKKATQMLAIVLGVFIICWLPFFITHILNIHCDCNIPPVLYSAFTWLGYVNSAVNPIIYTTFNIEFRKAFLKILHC
Procedure, shortened: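 HEK293 cells stably expressing human DRD2, pre-treated with PDE inhibitor Ro20-1724 (0.1 mM final) and compound 10 min at room temperature, then stimulated with NKH477 (200nM […]) for 30 min. cAMP read by HTRF (665/620 nm).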

[19] = cAMP Responsive Elements (CRE) small molecule agonists, cell-based qHTS assay (AID 1963590)
Procedure, shortened: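 A CRE-responsive beta-lactamase reporter in HEK 293T cells was used. Treatment ran 3 h at 37 C; detection used LiveBLAzer B/G FRET substrate for 2 h at room temperature.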

[20] = target: D(2) dopamine receptor (Homo sapiens) (UniProt P14416); assay: Dopamine D2 receptor (DRD2) small molecule antagonists, cell-based qHTS assay (AID 1963595; active means well fitted inhibition curve with a large enough effect in the signal ratio in the repeat runs, with a control signal flat; the % refers to the signal ratio)
Procedure, shortened: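 In this cell-based antagonist screen, compounds act for 10 min at room temperature before a 30 min challenge with 12 nM quinpirole and 200 nM NKH477. cAMP is quantified by HTRF competition in DRD2-HEK293 cells containing 0.1 mM Ro20-1724.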

Row | SMILES | Potency [1] | Potency [2] | Potency [3] | Potency [4] | Potency [5] | Potency [6] | Potency [7] | Potency [8] | Potency [9] | Potency [10] | Potency [11] | Potency [12] | Potency [13] | Potency [14] | Potency [15] | Potency [16] | Potency [17] | Potency [18] | Potency [19] | Potency [20]
1 | CCCCCCCCCCCCCC[N+](C)(C)Cc1ccccc1 | 24.7 µM (active) and 13.3 µM (active) and 12.6 mM (active) | inactive | inactive | inactive | inactive | inactive | inactive | inactive and 17.8 mM (active) | 46.5 µM (active) and inactive | inactive | inactive | 1.2 µM (active) and 4.1 µM (active) and inactive | inactive and 20 mM (active) | 2.7 µM (active) and 631 µM (active) | inactive | inactive | inactive | inactive | – | –
2 | Nc1cc([N+](=O)[O-])ccc1C(=O)O | inactive | inactive | inactive | inactive | inactive | inactive | inactive | inactive | inactive | inactive | inactive | inactive | inactive | inactive | inactive | inactive | inactive | inactive | inactive | inactive
3 | CC(C)OB(OC(C)C)OC(C)C | inactive | inactive | inactive | inactive | inactive | inactive | inactive | inactive | inactive | inactive | inactive | inactive | inactive | inactive | inactive | – | inactive | inactive | inactive | inactive
4 | O=C(O)c1ccc2c(c1)C(=O)OC2=O | inactive | inactive | inactive | inactive | inactive | inactive | inactive | inactive | inactive | inactive | inactive | inactive | inactive | inactive | inactive | inactive | – | inactive | inactive | inactive
5 | C=CC(=O)OCCCC | inactive | inactive | inactive | inactive | inactive | inactive | inactive | inactive | inactive | inactive | inactive | inactive | inactive | inactive | inactive | inactive | inactive | inactive | inactive | inactive
6 | CCC(O)OC(O)CC (stereo not given) | inactive | inactive | inactive | inactive | inactive | inactive | inactive | inactive | inactive | inactive | inactive | inactive | inactive | inactive | inactive | inactive | inactive | inactive | inactive | inactive
7 | C[C@]12CC[C@@H]3c4ccc(O)cc4C[C@@H](CCCCCCCCCS(=O)CCCC(F)(F)C(F)(F)F)[C@H]3[C@@H]1CC[C@@H]2O (stereo not given in full) | inactive and 4.73 µM (active) | inactive | inactive | inactive | inactive | inactive | inactive | inactive | inactive | inactive | inactive | inactive | inactive | inactive | inactive | inactive | inactive | inactive | inactive | inactive
8 | CCC(=O)/C=C/C1C(C)=CCCC1(C)C (stereo not given) | inactive | inactive | inactive | inactive | inactive | inactive | inactive | inactive | inactive | inactive | inactive | inactive | inactive | inactive | inactive | inactive | inactive | inactive | inactive | inactive
9 | C=C(C)CNCC | inactive | inactive | inactive | inactive | inactive | inactive | inactive | inactive | inactive | inactive | inactive | inactive | inactive | inactive | inactive | inactive | inactive | inactive | – | inactive
10 | OCc1ccc(Cl)cc1Cl | inactive | inactive | inactive | inactive | inactive | inactive | inactive | inactive | inactive | inactive | inactive | inactive | inactive | inactive | inactive | – | inactive | inactive | inactive | inactive
11 | C=CCc1ccc(OC)c(OC)c1 | inactive | inactive | inactive | inactive | inactive | inactive | inactive | inactive | inactive | inactive | inactive | inactive | inactive | inactive | inactive | inactive | inactive | inactive | inactive | inactive
12 | CC(C)(CO)COC(=O)C(C)(C)CO | inactive | inactive | inactive | inactive | inactive | inactive | inactive | inactive | inactive | inactive | inactive | inactive | inactive | inactive | inactive | inactive | inactive | inactive | inactive | inactive
13 | COc1ccc(C(Cl)=C(c2ccc(OC)cc2)c2ccc(OC)cc2)cc1 | inactive | inactive | inactive | inactive | inactive | inactive | inactive | inactive | inactive | inactive | inactive | inactive | inactive | inactive | inactive | inactive | inactive | inactive | – | inactive
14 | Nc1cccc(N)c1 | inactive | inactive and 21.4 µM (active) | inactive | inactive | inactive | inactive | inactive | inactive | inactive | inactive | inactive | inactive | inactive | inactive | inactive | inactive | – | inactive | inactive | inactive
15 | CCCCCCCCCCCC(=O)OC | inactive | inactive | inactive | inactive | inactive | inactive | inactive | inactive | inactive | inactive | inactive | inactive | inactive | inactive | inactive | inactive | inactive | – | – | inactive
